Test results from PubChem BioAssay AID651561 (Sanford-Burnham Center for Chemical Genomics, 2012).
This is one part of the list. Activity calls are given as the source filed them. No stated cut-off is given here; in the data, active means IC50 below about 20 µM; inactive means the rest.

assay: mitochondrial permeability transition pore inhibitors, dose response, biochemical, absorbance, uHTS hits (AID 651561); conditions: isolated mitochondria swelling

Row | Structure (SMILES) | IC50
1 | CCCC[C@@H]1CN=C(N)N1CCc1cc(C(F)(F)F)cc(C(F)(F)F)c1 | 6.67 µM (active)
2 | CN1CCC[C@@H]1CCO[C@](C)(c1ccccc1)c1ccc(Cl)cc1 | 8.66 µM (active)
3 | O=C(Nc1cccc(-c2cccc(Cl)c2)c1)C1CCN(C2CCC2)CC1 | 5.2 µM (active)
4 | COc1ccc(/C=C(/CC(=O)Nc2ccc(C)cc2)c2nc3ccccc3s2)cc1 | 45.4 µM (inactive)
5 | Brc1ccc(CSc2ccc(-c3ccco3)nn2)cc1 | > 100 µM (inactive)
6 | Cc1nn(Cc2ccccc2)c2c1C(c1ccccc1)C(C#N)=C(N)O2 (stereo not drawn) | 25.9 µM (inactive)
7 | CCCCCCCCCCCCN1C(=O)CSC1c1cccnc1 (stereo not drawn) | 9.05 µM (active)
8 | CC1(C)CC(=O)c2sc(N)nc2C1 | > 100 µM (inactive)
9 | O=C(c1ccc(Cl)cc1)c1ccc(OCC(O)CN2CCCCC2)cc1 (stereo not drawn) | 17.4 µM (active)
10 | NC(N)=N/N=C/c1ccc(Cl)c([N+](=O)[O-])c1 | 7.68 µM (active)
11 | O=C(COC(=O)c1ccccc1NC(=O)c1ccco1)Nc1ccc2c(c1)OC(F)(F)O2 | 23.5 µM (inactive)
12 | CCCc1[nH]nc2c1C(c1c(C)nn(-c3ccccc3)c1Cl)C(C#N)=C(N)O2 (stereo not drawn) | > 100 µM (inactive)
13 | CCCCc1nc(NCCN)c(C#N)c2c1CSC(C)(C)C2 | 13.3 µM (active)
14 | CCNCCC(=O)N1c2ccccc2Sc2ccc(NC(=O)OCC)cc21 | 32.7 µM (inactive)
15 | CCCC(C(=O)OCCN(CC)CC)(c1ccccc1)c1ccccc1 | 12.5 µM (active)
16 | O=C(Nc1cccc(C(F)(F)F)c1)c1ccc(N2CCNCC2)c([N+](=O)[O-])c1 | 8.28 µM (active)
17 | CCCCOC(=O)CNc1nnc(SCC(=O)OCC)[nH]c1=O | > 100 µM (inactive)

Row | Structure (SMILES) | IC50
18 | O=C(NC1CCN(Cc2ccccc2)CC1)c1cc(Br)c(Br)[nH]1 | > 100 µM (inactive)
19 | N=c1n(Cc2ccc(Cl)cc2)c2ccccc2n1CC(O)c1ccco1 (stereo not drawn) | 5.87 µM (active)
20 | Clc1ccc(-c2cc(C3CCNCC3)[nH]n2)c(Cl)c1 | 11.7 µM (active)
21 | FC(F)(F)COc1nc(N2CCCCC2)nc(N2CCNCC2)n1 | 18.9 µM (active)
22 | CN(C)Cc1ccc(F)cc1Sc1cc(Cl)ccc1Cl | 45 µM (inactive)
23 | C[C@@H](CN1CCC[C@H]1CN1C(N)=NC[C@@H]1Cc1ccccc1)N1C[C@@H](Cc2ccccc2)N(CCCC2CCCC2)C1=N | 3.54 µM (active)
24 | Cc1cc(C)c(NC(=O)C[N+](C)(C)CC(O)COc2cccc3ccccc23)c(C)c1 (stereo not drawn) | 3.67 µM (active)
25 | NC[C@H](Cc1ccccc1)NCCc1cc(C(F)(F)F)cc(C(F)(F)F)c1 | 12 µM (active)
26 | Fc1ccc(N2N=C(c3cccs3)CC2c2ccco2)c(F)c1 (stereo not drawn) | 51.9 µM (inactive)
27 | CCOC(=O)c1c(NC(=O)CSc2cn(CC)c3ccccc23)sc2c1CCC2 | > 100 µM (inactive)
28 | Cc1ccc2c(c1)C1CN(C)CCC1N2S(=O)(=O)c1ccc(Oc2ccc([N+](=O)[O-])cc2)cc1 (stereo not drawn) | 17.5 µM (active)
29 | CCCCOc1ccc(CSC(=N)N)cc1[N+](=O)[O-] | 6.05 µM (active)
30 | CN(C)Cc1ccccc1C1(O)c2ccccc2CSc2ccccc21 (stereo not drawn) | 13.4 µM (active)
31 | COCCn1c(CN2CCC(Cc3ccccc3)CC2)nc2c1c(=O)n(C)c(=O)n2C | 3.99 µM (active)
32 | COc1ccc2sc(N(CCCN(C)C)C(=O)c3ccc(S(=O)(=O)N(C)C4CCCCC4)cc3)nc2c1 | 7.47 µM (active)
33 | Cc1ccc(-c2noc(CCC(=O)Nc3ccccc3N3CCN(C)CC3)n2)cc1 | 18.8 µM (active)
